BLM helicase inh = qHTS Assay for Inhibitors of Bloom's syndrome helicase (BLM) | RecQ-like DNA helicase BLM (Homo sapiens), P54132 | recombinant BLM DNA unwinding, fluorescence dequenching | 350,000 tested, 0.2% active | Potency, µM (doses to about 56.1 µM), inactives show top-dose activity change, negative = inhibition, usual class: inhibitors | AID 2528, 2010;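 note: plate controls were vehicle for no effect and no enzyme for full effect; nearly all actives have a fitted effect of over 35% in size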
RECQ1 helicase = qHTS Assay for Inhibitors of RecQ-Like Dna Helicase 1 (RECQ1); 240,000 tested, 0.54% active; Potency, µM (series often up to 57.3 µM), without a hit: at the highest dose activity, negative = inhibition, hits mostly inhibitors; RECQ1 DNA unwinding, red fluorescence kinetic read; ATP-dependent DNA helicase Q1 (Homo sapiens), P46063;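 note: plate controls were vehicle for no effect and no enzyme for full effect; nearly all actives have a fitted effect of over 30% in size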
Target sequence (P46063 whole entry, looked up): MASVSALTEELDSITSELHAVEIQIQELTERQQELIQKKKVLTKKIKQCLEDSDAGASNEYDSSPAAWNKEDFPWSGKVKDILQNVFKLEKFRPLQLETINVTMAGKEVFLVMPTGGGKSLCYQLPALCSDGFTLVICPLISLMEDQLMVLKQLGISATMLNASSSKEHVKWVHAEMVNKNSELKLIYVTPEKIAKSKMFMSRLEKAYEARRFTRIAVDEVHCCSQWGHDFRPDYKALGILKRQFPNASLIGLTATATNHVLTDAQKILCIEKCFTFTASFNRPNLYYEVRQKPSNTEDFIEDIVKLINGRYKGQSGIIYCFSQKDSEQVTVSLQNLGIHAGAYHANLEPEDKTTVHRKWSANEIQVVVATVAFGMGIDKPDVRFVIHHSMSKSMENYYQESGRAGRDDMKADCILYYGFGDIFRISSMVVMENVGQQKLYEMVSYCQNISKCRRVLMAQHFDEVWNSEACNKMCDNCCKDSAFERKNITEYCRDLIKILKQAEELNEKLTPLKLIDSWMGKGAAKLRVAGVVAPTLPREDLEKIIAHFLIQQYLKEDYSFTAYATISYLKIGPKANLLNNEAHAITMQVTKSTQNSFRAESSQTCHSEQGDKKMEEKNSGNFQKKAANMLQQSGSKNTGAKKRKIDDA
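RECQ1T1 50 nM; forked duplex (20 bp + 30-nt ss tails) 200 nM, ATP 2 mM final; pH 8.0, 2 mM MgCl2, 2.5 ug/ml poly(dI-dC); 15 min compound preincubation; discontinuous kinetic read over 2 h at RT.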
Tb PGK inh = qHTS Assay to Find Inhibitors of Phosphoglycerate Kinase | Phosphoglycerate kinase, glycosomal (Trypanosoma brucei brucei), P07378 | PGK/GAPDH coupled, Kinase-Glo luminescence, 60 min | Potency, µM (series often up to 57.5 µM), for inactives: at the highest dose activity change, negative = inhibition, most hits filed as inhibitors | 380,000 tested, 0.043% active | AID 602233, 2012; note: nearly all actives have a fitted effect of over 60% in size
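Luminescent ATP detection (Kinase-Glo Plus) follows a 60-minute room-temperature incubation, with wells lacking PGK as controls. Buffer: 100 mM TEA (pH 7.6), 5 mM MgCl2, 0.01% Tween-20. Coupling enzyme GAPDH (100 nM final) supplies unstable 1,3-BPG in-well.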
GLS inh = qHTS for Inhibitors of Glutaminase (GLS); GLS enzymatic activity, qHTS titration; 410,000 tested, 0.21% active; Glutaminase kidney isoform, mitochondrial (Homo sapiens), O94925; Potency, µM (top dose mostly 45.5 µM), without a hit: at the highest dose activity change, negative = inhibition, most hits filed as inhibitors
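hKGA in 45 mM KH2PO4 (pH 8.2), 0.02% Tween-20 with compound, then 1mM L-Glutamine (stock as added) plus glutamate oxidase/HRP/Amplex red coupling mix. Fluorescence read initially and after 30 min at RT; signal change reflects glutamate formation.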
APE1 inh-1 = qHTS Assay for Inhibitors of the Human Apurinic/apyrimidinic Endonuclease 1 (APE1). recombinant APE1, TAMRA/BHQ-2 abasic DNA cleavage fluorescence. Potency, µM (highest dose often 65.8 µM), without a hit: at the highest dose activity change, negative = inhibition, usual class: inhibitors. 350,000 tested, 0.35% active. AID 2517, 2012;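 note: plate controls were vehicle for no effect and reference inhibitor for full effect; nearly all actives have a fitted effect of over 55% in size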
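Activity was derived from the fluorescence gain between first and third kinetic reads (60 s intervals, ex 525/em 598 nm) after 50 nM THF-abasic TAMRA/BHQ-2 duplex was added to 0.75 nM APE1 preincubated 15 min with compound.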
FEN1 inhibitor = qHTS Assay for the Inhibitors of Human Flap endonuclease 1 (FEN1); P39748; Recombinant FEN1 flap cleavage, fluorescence, 15 min; Potency, µM (titrated, usually from 114 µM), for the others: top-dose activity change, negative = inhibition, hits mostly inhibitors; 390,000 tested, 0.35% active; AID 588795, 2011; note: nearly all actives have a fitted effect of over 65% in size
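Read-out was taken twice, immediately and after 15 min, following addition of 50 nM substrate to 10 nM FEN1 that had sat with test compound for 15 min at room temperature. Curves came from a four-parameter Hill model.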
DNA dye displace = Counterscreen for APE1 Inhibitors: Fluorescent Dye Displacement Assay | shares compounds with APE1 inh-1 | DNA fluorescent dye displacement counterscreen, fluorescence | Potency, µM (highest dose often 28.5 µM), for inactives: top-dose activity change, negative = inhibition, most hits filed as inhibitors | 480 tested, 7% active;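 note: loss of thiazole orange fluorescence as the dye is displaced from duplex DNA; 0% = ThO with dsDNA and no compound and -100% = ThO without dsDNA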
EndoIV counter = Counterscreen for APE1 Inhibitors: qHTS Assay for Inhibitors of Endonuclease IV; E. coli Endo IV, fluorogenic AP-site DNA cleavage; shares compounds with APE1 inh-1; 560 tested, 4% active; Potency, µM (series often up to 27.1 µM), without a hit: top-dose activity change, negative = inhibition, hits mostly inhibitors;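 note: plate controls were uninhibited enzyme wells for no effect and no enzyme buffer wells for full effect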
APE1 inh-2 = Confirmation qHTS Assay for Inhibitors of the Human Apurinic/apyrimidinic Endonuclease 1 (APE1); shares compounds with APE1 inh-1; purified APE1, fluorogenic abasic-site DNA cleavage; Potency, µM (series often up to 57.1 µM), inactives show at the highest dose activity change, negative = inhibition, most hits filed as inhibitors; 750 tested, 44% active; AID 2572, 2010; note: nearly all actives have a fitted effect of over 30% in size
APE1 FP inh = qHTS FP-Based Assay for Inhibitors of the Human Apurinic/apyrimidinic Endonuclease 1 (APE1); shares compounds with APE1 inh-1; APE1 binding to TAMRA-labelled double-stranded DNA, fluorescence polarization displacement; Potency, µM (series often up to 28.5 µM), for the others: top-dose activity, negative = inhibition, actives largely listed as inhibitors; 480 tested, 7% active
Numbers without * were called inactive; i = inactive; ? = inconclusive; . = not tested or not shown; ! = a repeat was not active; [ ] = remark or other dose. Sampled rows, rich in hits. Any-hit rate of the full collection: about 0.86%. Calls come from the whole dose curve; as a rule, active = well fitted curve in the direction sought with a large enough effect; inconclusive = small, poorly fitted or top-dose-only effect, or another doubt; inactive = no such curve, though single readings can be large; an effect the other way counts as inactive or inconclusive. Unless noted, % is set by controls: 0 for no effect and ±100 for the full control effect; potency is the fitted concentration of half-maximal effect.

SMILES	BLM helicase inh	RECQ1 helicase	Tb PGK inh	GLS inh	APE1 inh-1	FEN1 inhibitor	DNA dye displace	EndoIV counter	APE1 inh-2	APE1 FP inh
COC(=O)c1ccc(N2NC(=O)/C(=C/c3ccc(-c4ccc(Cl)c(C(=O)O)c4)o3)C2=O)cc1	-10%	?	?	?	25µM*	?	6.3µM*	-7%	?	0%
O=C(/C=C/c1ccc(Cl)cc1)N1CCN(c2c(Cl)cccc2[N+](=O)[O-])CC1	-7%	-8%	-3%	5%	-4%	-12%	.	.	.	.
Cc1ccc(NC(=O)CSc2nc(NS(=O)(=O)c3ccccc3)cc(=O)[nH]2)cc1	?	?	?	3%	?	79µM*	.	.	-38%	.
COc1cc(/C=N/NC(=O)c2cccc(NC(=O)c3ccccc3)c2)ccc1O	-6%	.	3%	-2%	-16%	-21%	.	.	.	.
COc1ccc(-c2csc(NC(=O)CSc3nc(C)cs3)n2)cc1	.	.	i	-7%	.	1%	.	.	.	.
Cc1cccc(C)c1N(CCCc1cccnc1)C(=O)[C@@H](C)N	.	.	.	-1%	.	.	.	.	.	.
CCc1oc(C(=O)O)cc1CN(CC)CC	-3%	1%	-1%	0%	6%	-7%	.	.	.	.
O=C(CNC(=O)Cc1ccccc1)N=Nc1c(O)[nH]c2ccccc12	-4%	.	-5%	-7%	14%	-2%	.	.	.	.
CC1(C)OC(=O)C(=Cc2ccc(-c3ccc(Cl)c(C(=O)O)c3)o2)C(=O)O1	44%	-3%	-16%	?	22µM*	?	0%	2%	?	-4%
OCCN(Cc1ccccc1)Cc1cccc(Cl)c1Cl	-3%	8%	4%	4%	-6%	-14%	.	.	?	.
O=C1NN(c2ccccc2)C(=O)C1=Cc1ccccc1O	.	.	-2%	23%	.	.	.	.	.	.
O=C(CSc1nncc2ccccc12)Nc1cccc(C(=O)O)c1	-7%	4%	-6%	0%	-1%	3%	.	.	.	.
COc1c(-c2coc3cc4c(cc3c2=O)CC(O)C(C)(C)O4)ccc2c1C=CC(C)(C)O2 (stereo unspecified)	-19%	-5%	.	.	13%	.	.	.	.	.
COc1c(-c2ccc(O)c(O)c2)oc2cc(O)cc(O)c2c1=O	11µM*!	18µM*!	?	?	?	25µM*	?	59%	?	1%
C#CCOCCOCCOCCNc1nc(N2CCOCC2)nc(N2CCN(C(=O)CCCCCCCCCCNC(=O)[C@@H](CCSC)n3cc(CCO)nn3)CC2)n1	.	.	6%	2%	-1%	9%	.	.	.	.

Screening results as filed in PubChem BioAssay.
